Reference: PubChem BioAssay (NCATS)
Records with an inconclusive call do not appear. A call without a number means that no potency is given here. Values without a mark were called inactive. Active and inactive are the calls of the source. The call rests on the fitted dose curve; in most records, active means well fitted curve in the direction sought with a large enough effect; inconclusive means small, poorly fitted or top-dose-only effect, or another doubt; inactive means no such curve, though single readings can be large; an effect the other way counts as inactive or inconclusive.

Key:
[1] = Primary qHTS for inhibitors of nuclear receptor binding SET domain protein 2 (NSD2) in an isogenic RCH-ACV NSD2 p.E1099K mutant (9B) (AID 1645876); conditions: RCH-ACV NSD2 E1099K (9B) viability, CellTiter-Glo, 72 h; series mostly up to 44.9 µM
[2] = Primary qHTS for inhibitors of nuclear receptor binding SET domain protein 2 (NSD2) in an RCH-ACV wild type WT cells (2C) (AID 1645877); conditions: RCH-ACV (leukaemia line) NSD2 WT (2C) viability, CellTiter-Glo, 72 h; series mostly up to 44.9 µM
Further: nearly all actives have a fitted effect of over 70% in size.
Potency means the concentration at half of the fitted maximal effect.

| SMILES | Potency [1] | Potency [2] | activity change, negative = viability loss [1] | activity change, negative = cell killing [2] |
| --- | --- | --- | --- | --- |
| CCNC(=O)[C@H]1O[C@H](n2cnc3c(NCC(c4ccccc4)c4ccccc4)nc(C(=O)NCCNC(=O)NC4CCN(c5ccccn5)CC4)nc32)[C@H](O)[C@@H]1O | inactive | inactive | – | – |
| CC1(C)CC[C@]2(C(=O)O)CC[C@]3(C)C(=CCC4[C@@]5(C)CCC(O[C@@H]6OC[C@H](O)[C@H](O)[C@H]6O[C@@H]6O[C@H](CO)[C@@H](O)[C@H](O)[C@H]6O)[C@@](C)(CO)C5CC[C@]43C)[C@@H]2C1 (stereo partly drawn) | inactive | inactive | – | – |
| CC1(C)CCC(C)(C)c2cc([C@@H](O)C(=O)Nc3ccc(C(=O)O)cc3F)ccc21 | inactive | inactive | – | – |
| CC1CCC2C(C)(C)C(O)CCC2(C)C12Cc1c(O)cc3c(c1O2)CN(C(CCC(N)=O)C(=O)O)C3=O (stereo not drawn) | inactive | inactive | – | – |
| COc1cc(O[C@@H]2O[C@H](CO)[C@@H](O)[C@H](O)[C@H]2O)c(CCC(=O)OC[C@H]2O[C@@H](Oc3cc(OC)c(C4OC(=O)C(C)(O)C4O)cc3CCC(=O)O)[C@H](O)[C@@H](O)[C@@H]2O)cc1C1OC(=O)C(C)(O)C1O (stereo partly drawn) | – | – | -2.96% [at 9.23 µM] | -6.02% [at 9.23 µM] |
| Nc1ncnc2c1ncn2[C@H]1CCCO1 | inactive | inactive | – | – |
| CC1C/C=C/C=C\CCCCC(O)C/C=C/C(=O)O1 (stereo not drawn) | inactive | inactive | – | – |
| C=C1CC[C@H]2[C@@](C)(CCC[C@@]2(C)C(=O)O)[C@@H]1CCC(C)CCO (stereo partly drawn) | inactive | inactive | – | – |
| O=C(Nc1cccnn1)N1CCC(=Cc2cccc(Oc3ccc(C(F)(F)F)cn3)c2)CC1 | 11.5 µM (active) | 10.3 µM (active) | – | – |
